RE007 growth inh – less growth of the S. pombe RE007 Vpr strain | S. pombe RE007 Vpr strain, BacTiter-Glo ATP luminescence, 24 h | Potency, µM (titrated, usually from 92.2 µM), hits mostly inhibitors | 360,000 tested, 0.21% active; active = well fitted falling curve with a large enough effect; inconclusive = small, poorly fitted or top-dose-only effect; inactive = no such curve, though single readings can be large or run the other way; note: nearly all actives have a fitted effect of over 50% in size
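Fission yeast RE007 carrying one integrated HIV-1 vpr copy, seeded at OD 0.01 in PMG+AL medium with 23 nL pinned compound. Grown 24 h at 30 degrees; viability read by BacTiter-Glo luminescence after 5 min.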
Tb PYK inh – blocks Trypanosoma brucei pyruvate kinase; Q57TT1; TbPYK enzyme, Kinase-Glo Plus ATP luminescence, 45 min; Potency, µM (titrated, usually from 76.8 µM), usual class: inhibitors; 410,000 tested, 0.12% active; AID 624173; note: nearly all actives have a fitted effect of over 50% in size
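TbPYK + substrate in 50 mM TEA pH 7.2, 100 mM KCl, 10 mM MgCl2, 0.05% BSA, 0.01% Tween-20; cpd pinned; ADP 130 uM final; 45 min RT; Kinase-Glo Plus 10 min; luminescence endpoint.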
LmPK inh – inhibitors of Leishmania mexicana pyruvate kinase. Q27686. purified LmPK, Kinase-Glo ATP luminescence, 1 h. Potency, µM (series often up to 57.5 µM), usual class: inhibitors. 290,000 tested, 0.37% active
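qHTS format; LmPK 0.1 nM; substrates PEP 0.5 mM and ADP 0.1 mM. One-hour room-temperature incubation, then coupled luciferase luminescence; 0.5 nM enzyme wells mark activation.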
Giardia FBPA inh – Giardia lamblia aldolase inhibition | 290,000 tested, 0.71% active | Potency, µM (titrated, usually from 59.6 µM), most hits filed as inhibitors | A8B2U2 | purified Giardia FBPA; note: nearly all actives have a fitted effect of over 55% in size
Target sequence (A8B2U2 whole entry, looked up): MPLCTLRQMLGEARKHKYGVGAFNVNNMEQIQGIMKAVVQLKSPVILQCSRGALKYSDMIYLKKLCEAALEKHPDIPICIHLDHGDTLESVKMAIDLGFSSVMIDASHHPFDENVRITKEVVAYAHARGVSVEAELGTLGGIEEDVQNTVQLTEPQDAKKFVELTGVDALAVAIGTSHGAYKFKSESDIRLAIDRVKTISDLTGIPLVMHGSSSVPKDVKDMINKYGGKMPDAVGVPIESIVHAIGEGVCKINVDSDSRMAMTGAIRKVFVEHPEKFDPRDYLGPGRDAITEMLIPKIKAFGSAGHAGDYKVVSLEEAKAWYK
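40 nM FBPA preincubated 10 min at RT with compound (up to 57.5 uM final), then substrate plus GAPDH/TPI/NAD/arsenate coupling and diaphorase/resazurin added. Fluorescence read after 20 min at RT, 525/598 nm.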
Hits are given with their value; [ ] = another dose, or the depositor's remark. Shown are actives, neighbours in structure and some others; about 0.95% of the full set was active somewhere. Unless noted, calls come from the whole dose curve; as a rule, active = well fitted curve in the direction sought with a large enough effect; inconclusive = small, poorly fitted or top-dose-only effect, or another doubt; inactive = no such curve, though single readings can be large; an effect the other way counts as inactive or inconclusive.

Screening CCn1c(-c2ccccc2)c[nH]c1=S returned RE007 growth inh inactive, Tb PYK inh inconclusive, LmPK inh 14.1µM and Giardia FBPA inh inactive.
For COc1cc(OC)cc(-c2cc3ccc(OC)cc3cn2)c1 the results were RE007 growth inh 40µM and Tb PYK inh inconclusive.
Screening COc1ccc(/C=C/c2cc(C(=O)O)c3ccccc3n2)cc1 returned RE007 growth inh inconclusive, Tb PYK inh inactive, LmPK inh 11µM and Giardia FBPA inh inactive.
For Cc1nc(Nc2nc3ccccc3o2)nc(C)c1C the results were RE007 growth inh inactive, Tb PYK inh inconclusive, LmPK inh 18µM and Giardia FBPA inh inactive.
`O=C(O)CCCn1c(=S)[nH]c2c(sc3ccc([N+](=O)[O-])cc32)c1=O` gave RE007 growth inh inactive, Tb PYK inh 20µM, LmPK inh inconclusive and Giardia FBPA inh inconclusive.
Oc1cccc2c(NC(=S)Nc3ccc(SC(F)F)cc3)cccc12 was read as RE007 growth inh inactive, Tb PYK inh inactive, LmPK inh inactive and Giardia FBPA inh 1.77µM.
For COc1ccc(Oc2ncc3nc(-c4cccc(C#N)c4)c(=O)n(C)c3n2)cc1 the results were Giardia FBPA inh inactive.
`O=C1OC2C(O)C(O)OC2C1O` (stereo not given) gave Tb PYK inh inactive.
`CC(C)Oc1ccc(C(=O)CCN2CCOCC2)cc1` gave RE007 growth inh inconclusive and Tb PYK inh inactive.
O=C1C[C@H](c2ccc3ccccc3c2)N1S(=O)(=O)c1ccccc1[N+](=O)[O-] was read as Giardia FBPA inh inactive.
CCOC(=O)c1cnc2ccc(OC)cc2c1NCCc1ccccc1 was read as Tb PYK inh inactive.
`CSc1ccc(CCNC(=O)c2ccc3c(Cl)c4c(nc3c2)CCCC4)cc1` gave Tb PYK inh inactive.
`COc1ccccc1NC1=C(NC(C)=O)C(=O)c2ccccc2C1=O` gave RE007 growth inh inactive, Tb PYK inh inconclusive, LmPK inh inactive and Giardia FBPA inh 11µM.
Screening Nc1cnccc1C(=O)O returned RE007 growth inh inactive, Tb PYK inh inactive, LmPK inh inactive and Giardia FBPA inh 13µM.
For N/C(=N\OC(=O)c1ccc(=O)n(Cc2ccccc2)c1)c1ccccn1 the results were RE007 growth inh inactive, Tb PYK inh inactive, LmPK inh inactive and Giardia FBPA inh inactive.
COc1cc2ccc(=O)oc2c(O)c1O was read as RE007 growth inh inactive, Tb PYK inh inconclusive and Giardia FBPA inh 25µM.
S=c1[nH]nc(CCc2ccccc2)n1-c1ccc(Cl)cc1 was read as RE007 growth inh inactive, Tb PYK inh inconclusive, LmPK inh inconclusive and Giardia FBPA inh inactive.
`Cc1ccc(CNc2ncnc3ccc(-c4c(C)noc4C)cc23)o1` gave Giardia FBPA inh inactive.
For OC[C@H]1O[C@H](OC/C=C/c2ccccc2)[C@H](O)[C@@H](O)[C@@H]1O the results were Tb PYK inh inactive.
COc1ccc(CCn2c(Br)nc3c2c(=O)[nH]c(=O)n3C)cc1 was read as RE007 growth inh inactive, Tb PYK inh inactive, LmPK inh inactive and Giardia FBPA inh inactive.
COc1cc2c(C#N)c(N3CCc4ccccc4C3)nc(N)c2c(N)n1 was read as RE007 growth inh inactive, Tb PYK inh inactive, LmPK inh inactive and Giardia FBPA inh 1.8µM.
`N/C(=N\OC(=O)c1cccs1)c1cccc(Br)c1` gave RE007 growth inh inactive, Tb PYK inh inactive, LmPK inh 16µM and Giardia FBPA inh inactive.
Screening CN(CCc1ccccn1)C1CC(=O)N(c2ccc(Cl)cc2)C1=O (stereo not given) returned RE007 growth inh 3.16µM, Tb PYK inh inactive, LmPK inh inactive and Giardia FBPA inh inactive.
CCOC(=O)CNC(=O)C(Cc1ccccc1)NC(=O)OCc1ccccc1 (stereo not given) was read as RE007 growth inh inactive, Tb PYK inh inactive, LmPK inh 14µM and Giardia FBPA inh inactive.
O=C(/C=C/c1ccccc1)c1ccccn1 was read as RE007 growth inh 35µM, Tb PYK inh inconclusive, LmPK inh 14µM and Giardia FBPA inh inactive.
For NS(=O)(=O)c1ccc(-c2ccc(C=C3C(=O)NC(=O)NC3=O)o2)cc1 the results were RE007 growth inh inactive, Tb PYK inh 10µM, LmPK inh inactive and Giardia FBPA inh inactive.
CCCCCCCCSC1=CC(=O)C(OC)=C(OC)C1=O was read as RE007 growth inh inactive and Tb PYK inh 14µM.
For COc1ccc(CN(C)CC(=O)Nc2c(C)cccc2C)c(OC)c1 the results were RE007 growth inh inactive, Tb PYK inh inactive, LmPK inh inactive and Giardia FBPA inh inactive.
For O=C(O)CN(CCOCCOCCN(CC(=O)O)CC(=O)O)CC(=O)O the results were Tb PYK inh inactive and Giardia FBPA inh inconclusive.
Screening CCCCC(=O)N/N=C/c1c(O)n(Cc2ccco2)c(=O)[nH]c1=O returned RE007 growth inh inactive, Tb PYK inh inactive, LmPK inh inactive and Giardia FBPA inh inactive.
Screening COc1ccc(/C=C/C(=O)C2C(=O)C=C(C)OC2=O)cc1O (stereo not given) returned RE007 growth inh inactive, Tb PYK inh inactive, LmPK inh 16µM and Giardia FBPA inh inconclusive.
Cc1c(Cl)sn(-c2ccc(Cl)cc2)c1=O was read as RE007 growth inh 1µM, Tb PYK inh 4.5µM, LmPK inh inactive and Giardia FBPA inh inactive.
`COc1cccc(N2CCN(C(=O)c3cc4c(=O)n(Cc5ccco5)ccc4nc3C)CC2)c1` gave Tb PYK inh inactive.
Screening C(=N\c1nc2ccccc2[nH]1)/c1cccs1 returned RE007 growth inh inactive, Tb PYK inh inactive, LmPK inh 14µM and Giardia FBPA inh inactive.
Screening Cc1oc(CSCC2CCCO2)cc1C(=O)O (stereo not given) returned RE007 growth inh inactive, Tb PYK inh inactive, LmPK inh inactive and Giardia FBPA inh inactive.
`Cc1cc(C)c(NC(=S)NCC2CCN(C(C)c3ccccc3)C2)c(C)c1` (stereo not given) gave RE007 growth inh inactive, Tb PYK inh inconclusive, LmPK inh inactive and Giardia FBPA inh 2µM.
For Cc1nnc(N/N=C/c2cc(C)n(-c3ccc(F)cc3)c2C)n1N the results were RE007 growth inh inactive, Tb PYK inh inactive, LmPK inh inactive and Giardia FBPA inh 10µM.
CCCOc1ccc(N2C(=O)CC(N3CCN(c4ccccc4F)CC3)C2=O)cc1 (stereo not given) was read as RE007 growth inh inactive, Tb PYK inh inactive, LmPK inh inactive and Giardia FBPA inh inactive.
Screening O=C(CCCN1CCN(c2ccc(F)cc2)CC1)NC1c2ccccc2CSc2ccccc21 (stereo not given) returned Tb PYK inh inactive.
Screening CCn1c(=NC(=O)c2ccc(S(=O)(=O)N3CCCC3)cc2)sc2cc(Br)ccc21 returned Tb PYK inh inactive.
`Cc1cc(NC(=O)c2ccc3c(c2)OCO3)ccc1NC(=O)c1ccco1` gave RE007 growth inh inactive, Tb PYK inh inactive, LmPK inh 14µM and Giardia FBPA inh inactive.
Screening Cc1nn(CCc2n[nH]c(=S)n2C2CCCCC2)c(C)c1Br returned RE007 growth inh inactive, Tb PYK inh 13µM, LmPK inh 7.9µM and Giardia FBPA inh inactive.
Screening O=C(CCNS(=O)(=O)c1ccc2c(c1)CCCC(=O)N2)NCc1ccc(Cl)cc1 returned Tb PYK inh inactive.

Screening data from PubChem.
